From publication PMC5700166
Numbering of substitutions follows the chain as printed.

Columns and labels:
Test in all cases: protein-binding microarray (PBM); PBM: ~300 nM protein, 6 mM HEPES pH 7.8, 80 mM KCl, 0.5 mM EDTA, 0.5 mM EGTA, 6% glycerol, 35 ng/ul poly-dIdC, 1% milk, 1 h, room temperature; Ap Aiptasia and Nv Nematostella (sea anemones) / Co Capsaspora / Aq Amphimedon (sponge) / Dm Drosophila / Hu human; RHD is the Rel homology domain; high values mean tight binding
Conditions in all cases: dsDNA, one strand shown
GST-Ap-NF-kB RHD = biological target: T1, GST-Ap-NF-kB RHD (Exaiptasia pallida (Aiptasia), UniProt A0A913YAJ5 2-422)
T1 sequence: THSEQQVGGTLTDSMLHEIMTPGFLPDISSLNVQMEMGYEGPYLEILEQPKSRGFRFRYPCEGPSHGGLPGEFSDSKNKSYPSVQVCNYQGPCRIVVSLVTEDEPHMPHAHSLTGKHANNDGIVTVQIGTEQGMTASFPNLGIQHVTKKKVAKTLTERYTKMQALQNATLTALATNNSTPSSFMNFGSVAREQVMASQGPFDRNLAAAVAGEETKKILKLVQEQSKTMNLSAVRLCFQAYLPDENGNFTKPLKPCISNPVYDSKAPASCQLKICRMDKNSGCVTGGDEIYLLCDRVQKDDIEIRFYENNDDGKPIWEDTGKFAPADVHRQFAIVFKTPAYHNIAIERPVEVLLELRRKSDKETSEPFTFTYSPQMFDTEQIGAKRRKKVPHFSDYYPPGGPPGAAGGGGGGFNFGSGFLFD

[1] = biological target: T2, GST-Nv-NF-kB (Cys allele) (Nematostella vectensis, UniProt E5G601 2-411)
T2 sequence: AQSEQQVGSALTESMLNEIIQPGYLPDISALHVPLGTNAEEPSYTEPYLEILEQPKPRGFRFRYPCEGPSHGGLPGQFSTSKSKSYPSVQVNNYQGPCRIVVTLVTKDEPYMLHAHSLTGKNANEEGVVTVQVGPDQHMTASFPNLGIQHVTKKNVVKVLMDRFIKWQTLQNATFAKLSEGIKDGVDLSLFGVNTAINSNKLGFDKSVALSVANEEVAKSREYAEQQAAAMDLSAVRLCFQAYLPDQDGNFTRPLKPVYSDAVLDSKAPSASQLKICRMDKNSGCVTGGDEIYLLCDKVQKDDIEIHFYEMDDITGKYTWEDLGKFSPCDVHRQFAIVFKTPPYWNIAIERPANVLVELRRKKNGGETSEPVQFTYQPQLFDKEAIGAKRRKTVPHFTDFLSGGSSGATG

[2] = biological target: T3, GST-Nv-NF-kB (Ser allele) (Nematostella vectensis, UniProt A7UNT2 2-411)
T3 sequence: T2 sequence with Q21R, C66S, S207N, E215Q, V217A, E225K, A268E, D399E

GST-Co-NF-kB = biological target: T4, GST-Co-NF-kB (Capsaspora owczarzaki, UniProt F1ARL5 200-546)
T4 sequence: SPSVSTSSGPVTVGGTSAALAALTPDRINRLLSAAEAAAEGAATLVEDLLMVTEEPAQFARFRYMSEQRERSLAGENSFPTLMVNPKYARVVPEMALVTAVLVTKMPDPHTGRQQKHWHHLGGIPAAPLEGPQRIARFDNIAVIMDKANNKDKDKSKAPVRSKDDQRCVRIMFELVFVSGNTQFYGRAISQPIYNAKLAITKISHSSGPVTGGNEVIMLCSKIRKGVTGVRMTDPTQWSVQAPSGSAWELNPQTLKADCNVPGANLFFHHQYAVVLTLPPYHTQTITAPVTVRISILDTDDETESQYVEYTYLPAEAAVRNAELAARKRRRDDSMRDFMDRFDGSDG

GST-Dm-Relish = biological target: T5, GST-Dm-Relish (Drosophila melanogaster, UniProt Q94527 99-473)
T5 sequence: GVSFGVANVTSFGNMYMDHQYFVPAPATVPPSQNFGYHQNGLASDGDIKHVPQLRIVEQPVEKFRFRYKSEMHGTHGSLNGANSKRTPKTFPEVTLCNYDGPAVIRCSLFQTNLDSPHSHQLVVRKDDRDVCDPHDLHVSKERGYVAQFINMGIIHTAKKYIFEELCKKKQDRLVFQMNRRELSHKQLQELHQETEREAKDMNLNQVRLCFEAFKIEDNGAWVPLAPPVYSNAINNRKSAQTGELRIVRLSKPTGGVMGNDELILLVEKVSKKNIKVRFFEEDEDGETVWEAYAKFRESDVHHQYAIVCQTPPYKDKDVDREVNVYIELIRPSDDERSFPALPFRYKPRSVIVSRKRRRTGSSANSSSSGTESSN

GST-Aq-NF-kB = biological target: T6, GST-Aq-NF-kB (Amphimedon queenslandica, UniProt A9Y5G7 2-389)
T6 sequence: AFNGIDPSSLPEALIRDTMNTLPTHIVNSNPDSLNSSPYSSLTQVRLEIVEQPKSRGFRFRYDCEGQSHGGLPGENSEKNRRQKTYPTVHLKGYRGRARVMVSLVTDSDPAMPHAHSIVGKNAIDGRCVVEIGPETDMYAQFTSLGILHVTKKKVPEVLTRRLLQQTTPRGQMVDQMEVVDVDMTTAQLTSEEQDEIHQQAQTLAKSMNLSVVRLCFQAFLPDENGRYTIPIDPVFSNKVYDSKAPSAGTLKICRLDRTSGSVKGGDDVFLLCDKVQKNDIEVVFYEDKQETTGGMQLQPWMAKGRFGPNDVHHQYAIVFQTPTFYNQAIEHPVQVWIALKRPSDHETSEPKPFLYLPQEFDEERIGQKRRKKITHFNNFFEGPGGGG

GST-Hu-p50 = GST-Hu-p50 (Homo sapiens, UniProt P19838 7-356)
GST-Hu-p50, sequence (P19838 7-356): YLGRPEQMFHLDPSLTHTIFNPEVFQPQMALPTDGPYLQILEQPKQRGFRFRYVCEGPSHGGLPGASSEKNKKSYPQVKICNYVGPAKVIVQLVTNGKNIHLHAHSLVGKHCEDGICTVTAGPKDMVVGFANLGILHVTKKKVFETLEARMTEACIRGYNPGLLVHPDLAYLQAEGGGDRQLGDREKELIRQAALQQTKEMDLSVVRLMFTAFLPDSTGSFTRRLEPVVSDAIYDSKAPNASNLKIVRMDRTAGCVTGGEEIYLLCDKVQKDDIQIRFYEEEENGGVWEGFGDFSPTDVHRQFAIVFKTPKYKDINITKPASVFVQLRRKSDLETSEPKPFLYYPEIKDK

Row | Sequence | binding signal (GST-Ap-NF-kB RHD) [z-score] | binding signal [1] [z-score] | binding signal [2] [z-score] | binding signal (GST-Co-NF-kB) [z-score] | binding signal (GST-Dm-Relish) [z-score] | binding signal (GST-Aq-NF-kB) [z-score] | binding signal (GST-Hu-p50) [z-score]
1 | CCGATTAACATCAATTTTCCCCATGATGTTAATCGGGTCTTGATTCGCTTGACGCTGCTG | 6.24 | 7.68 | 9.27 | 9.2 | 2.3 | 5.53 | 6.08
2 | CCGATTAACATCAATAAATCCCCTGATGTTAATCGGGTCTTGATTCGCTTGACGCTGCTG | 7.78 | 9.33 | 11.6 | 4.45 | 9.26 | 6.63 | 7.71
3 | CCGATTAACATCAGGGGGCAATATGATGTTAATCGGGTCTTGATTCGCTTGACGCTGCTG | 3.43 | 3.24 | 3.15 | 4.37 | 2.2 | 3.54 | 3.82
4 | CCGATTAACATCACGGGGAAAACTGATGTTAATCGGGTCTTGATTCGCTTGACGCTGCTG | 7.27 | 7.6 | 9.43 | 10.2 | 5.68 | 5.55 | 5.8
5 | CCGATTAACATCAGGGGGTTTTATGATGTTAATCGGGTCTTGATTCGCTTGACGCTGCTG | 9.65 | 9.57 | 10.2 | 3.52 | 10 | 8.21 | 7.82
6 | CCGATTAACATCAAATGTCCCCCTGATGTTAATCGGGTCTTGATTCGCTTGACGCTGCTG | 6.37 | 5.25 | 5.66 | 7.6 | 5.11 | 5.64 | 4.71
7 | CCGATTAACATCAAAATTCCCCGTGATGTTAATCGGGTCTTGATTCGCTTGACGCTGCTG | 9.41 | 11.3 | 11.6 | 10.6 | 8.96 | 8.42 | 7.28
8 | CCGATTAACATCAAGGGGGAAATTGATGTTAATCGGGTCTTGATTCGCTTGACGCTGCTG | 7.69 | 8.6 | 10.5 | 8.86 | 5.87 | 7.06 | 7.51
9 | CCGATTAACATCAGGGGATTTGATGATGTTAATCGGGTCTTGATTCGCTTGACGCTGCTG | 6.34 | 6.28 | 8.85 | 2.37 | 4.27 | 4.26 | 6.12
10 | CCGATTAACATCATGGGGGAAAATGATGTTAATCGGGTCTTGATTCGCTTGACGCTGCTG | 5.67 | 6.78 | 9.23 | 10.9 | 3.09 | 5.39 | 6.88
11 | CCGATTAACATCAAGGGGGATTATGATGTTAATCGGGTCTTGATTCGCTTGACGCTGCTG | 8.36 | 7.48 | 8.59 | 4.73 | 6.5 | 6.85 | 7.48
12 | CCGATTAACATCAGGGGGAAACATGATGTTAATCGGGTCTTGATTCGCTTGACGCTGCTG | 6.11 | 7.08 | 9.19 | 10.9 | 3.99 | 5.49 | 6.58
13 | CCGATTAACATCAATTTCCCACCTGATGTTAATCGGGTCTTGATTCGCTTGACGCTGCTG | 2.39 | 3.38 | 3.89 | 2.84 | 1.17 | 2.26 | 2.74
14 | CCGATTAACATCAAGGGGGGTATTGATGTTAATCGGGTCTTGATTCGCTTGACGCTGCTG | 6 | 4.4 | 3.99 | 4.22 | 5.14 | 5.2 | 4.8
15 | CCGATTAACATCAGGGGAAAATATGATGTTAATCGGGTCTTGATTCGCTTGACGCTGCTG | 6.98 | 8.57 | 11.7 | 10.2 | 4.1 | 6.25 | 6.72
16 | CCGATTAACATCAGGGAATCACATGATGTTAATCGGGTCTTGATTCGCTTGACGCTGCTG | 1.95 | 2.66 | 2.47 | 2.22 | 9.15 | 3.28 | 1.14
17 | CCGATTAACATCAAGGGGGAGAATGATGTTAATCGGGTCTTGATTCGCTTGACGCTGCTG | 5.78 | 6.63 | 7.33 | 7.92 | 2.2 | 4.93 | 6.83
18 | CCGATTAACATCAAATTCCCCCGTGATGTTAATCGGGTCTTGATTCGCTTGACGCTGCTG | 9.52 | 8.91 | 9.58 | 11 | 8.23 | 7.32 | 7.06
19 | CCGATTAACATCACGGGGGTTCCTGATGTTAATCGGGTCTTGATTCGCTTGACGCTGCTG | 9.11 | 5.77 | 4.99 | 2.92 | 9.73 | 6.72 | 5.25
20 | CCGATTAACATCACATGTTTCCCTGATGTTAATCGGGTCTTGATTCGCTTGACGCTGCTG | 2.33 | 3.31 | 4.21 | 4.5 | 1.48 | 4.01 | 1.17
21 | CCGATTAACATCAAGGGGAATTCTGATGTTAATCGGGTCTTGATTCGCTTGACGCTGCTG | 10.3 | 11.3 | 12.1 | 6.89 | 8.49 | 8.42 | 7.65
22 | CCGATTAACATCAGGGAATTTAATGATGTTAATCGGGTCTTGATTCGCTTGACGCTGCTG | 3.7 | 6.07 | 6.59 | 4.07 | 4.24 | 5.09 | 4.45
23 | CCGATTAACATCAGAAAATTCCCTGATGTTAATCGGGTCTTGATTCGCTTGACGCTGCTG | 6.03 | 9.51 | 8 | 4.76 | 7.55 | 7.67 | 6.47
24 | CCGATTAACATCAAAAAACTCCCTGATGTTAATCGGGTCTTGATTCGCTTGACGCTGCTG | 6.44 | 8.22 | 8.11 | 3.38 | 7.13 | 7.46 | 5.69
